An excerpt weighted towards active compounds, which were near 7.4% of everything screened.
NPC1 promoter act – activates the NPC1 promoter | Huh7 NPC1 promoter luciferase reporter, 24 h | Potency, µM (top dose mostly 9.22 µM), without a hit: at the top dose activation, hits mostly activators | 320,000 compounds, 2.4% hits; further: % of control where 0% means no effect; nearly all actives have a fitted effect of over 60% in size
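Stably transfected Huh7 (NPC1 promoter→luciferase), 1500 cells/well in Opti-MEM + 10% FBS, 2 h settle, then compound 24 h at 37 °C. Luminescence after 10 min with Amplite reagent.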
Rab9 promoter act – activators of Rab9 promoter | Huh7 Rab9 promoter-luciferase reporter, luminescence, 24 h | Potency, µM (doses to about 9.22 µM), without a hit: top-dose activation, negative = inhibition, actives largely listed as activators | 320,000 compounds, 2.8% hits | AID 485297; further: % of control where 0% means no effect; nearly all actives have a fitted effect of over 60% in size
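Quantitative HTS format; Huh7 Rab9-luciferase reporter cells (1500/well) receive compound 2 h post-plating, incubate 24 h at 37 °C, then get luciferase reagent for 10 min before luminescence reading.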
FLuc counter – inhibits or activates purified firefly luciferase, miR-21 counter-screen | 360,000 compounds, 6.9% hits | AID 588342 | Potency, µM (highest dose often 57.5 µM), without a hit: at the highest dose activity change, negative = inhibition, usual class: inhibitors | purified FLuc, Km substrates, luminescence inhibition | P08659;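 further: plate controls were vehicle for no effect and reference inhibitor for full effect; nearly all actives have a fitted effect of over 55% in size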
Target sequence (P08659 whole entry, looked up): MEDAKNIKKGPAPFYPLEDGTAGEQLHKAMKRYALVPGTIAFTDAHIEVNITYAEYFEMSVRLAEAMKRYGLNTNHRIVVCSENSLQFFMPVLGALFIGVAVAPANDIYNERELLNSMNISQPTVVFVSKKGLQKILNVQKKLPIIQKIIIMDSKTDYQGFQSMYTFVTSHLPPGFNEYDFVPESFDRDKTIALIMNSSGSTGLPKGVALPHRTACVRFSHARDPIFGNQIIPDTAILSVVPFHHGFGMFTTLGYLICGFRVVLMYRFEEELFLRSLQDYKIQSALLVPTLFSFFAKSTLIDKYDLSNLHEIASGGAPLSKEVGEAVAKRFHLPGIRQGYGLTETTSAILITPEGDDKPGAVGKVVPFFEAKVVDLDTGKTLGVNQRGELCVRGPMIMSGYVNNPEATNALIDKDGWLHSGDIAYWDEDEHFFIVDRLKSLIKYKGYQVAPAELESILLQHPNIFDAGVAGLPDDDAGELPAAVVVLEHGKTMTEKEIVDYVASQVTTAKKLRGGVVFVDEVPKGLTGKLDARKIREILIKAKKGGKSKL
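Biochemical qHTS of compounds, final roughly 60 µM downward over six points, against 10 nM purified firefly luciferase using Km concentrations of substrates (10 uM D-luciferin, 10 uM ATP) in Tris acetate pH 7.5 buffer; luminescence output.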
p53 reactivator – mutant p53 re-activation in reporter cells. H1299 p53-A138V BP100-luciferase reporter, luminescence, 24 h. Potency, µM (series often up to 92.2 µM), without a hit: at the highest dose activity change, positive = activation, hits mostly activators. 320,000 compounds, 0.063% hits; further: % of control where 0% means no effect; nearly all actives have a fitted effect of over 45% in size
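H1299 (p53-null), stable ts p53-A138V + BP100-Luc; 1000 cells/well, Opti-MEM/10% FBS; cpd 4 pt, 1:5; 24 h, 37 deg C, 5% CO2; detection reagent 10 min RT; luminescence.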
ELG1 genotox – inducers of genotoxicity in HEK293T ELG1-luciferase cells; Potency, µM (highest dose often 46 µM), for the others: at the highest dose activity change, positive = activation, actives largely listed as activators; AID 504466; HEK293T ELG1-luciferase reporter, luminescence, 16 h; 330,000 compounds, 1.3% hits; further: % of control where 0% means no effect; nearly all actives have a fitted effect of over 60% in size
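Quantitative HTS format in 1536-well plates. HEK293T ELG1-luciferase reporter cells receive test compound and are incubated 16 hr at 37 °C, 5% CO2; ONE-Glo added, 30 min room temperature, then luminescence read.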
SMN2 splice up – enhancers of SMN2 splice variant expression; 210,000 compounds, 2.8% hits; Potency, µM (series often up to 46.1 µM), without a hit: top-dose activity change, positive = activation, actives largely listed as activators; HEK293 SMN2-luciferase splicing reporter, luminescence, 30-36 h; AID 1458; further: % of control where 0% means no effect; nearly all actives have a fitted effect of over 55% in size
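HEK293 cells carry an SMN2 […]–luciferase reporter in which exon 7 inclusion puts luciferase in frame. Cells were plated 10-12 h before compound addition, then incubated 30-36 h at 37C. ONE-Glo luminescence was read; sodium butyrate at 4.5 mM final served as control.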
* hit, by the source's call; ? = inconclusive; . = no result given. The call rests on the fitted dose curve; in most records, active means well fitted curve in the direction sought with a large enough effect; inconclusive means small, poorly fitted or top-dose-only effect, or another doubt; inactive means no such curve, though single readings can be large; an effect the other way counts as inactive or inconclusive. Potency means the concentration at half of the fitted maximal effect.

SMILES | NPC1 promoter act | Rab9 promoter act | FLuc counter | p53 reactivator | ELG1 genotox | SMN2 splice up
O=C(NCCCn1ccnc1)c1cc2c(s1)CCCCC2 | 8% | 8% | 17µM* | 11% | ? | 9%
CSc1ccc(/C=C/C(=O)c2ccc(O)cc2)cc1 | 24% | ? | 3µM* | ? | ? | -3%
CC(C)Cc1cc(C(=O)Nc2sc3c(c2C#N)CCCC3)no1 | -1% | 5% | ? | ? | 3% | -7%
CCOc1ccc(-c2cc(C(=O)N3CCN(c4cc(Cl)ccc4C)CC3)c3ccccc3n2)cc1 | . | . | 9.5µM* | . | . | .
CCOC(=O)c1[nH]c2ccc(OC)cc2c1C | ? | ? | 13µM* | 9% | ? | 4%
COc1cccc(N2CCN(Cc3nnc(-c4ccc5c(c4)OCO5)o3)CC2)c1 | . | . | -4% | . | . | 17%
COc1ccc(C(=O)N/N=C/C(Br)=C/c2ccccc2)cc1 | 9% | 19% | 3µM* | ? | -2% | 11%
CCc1cc(C(=O)c2ccc(OC)cc2)c(N)s1 | -6% | -1% | -2% | 17% | 1% | .
CNC1C(O)C2OC3OC(C)CC(=O)[C@@]3(O)O[C@H]2[C@H](NC)C1O (some centres undefined) | . | . | . | . | . | 7%
O=C(Nc1ccc(F)cc1F)NC1CC1 | 0% | 2% | 0% | 8% | -2% | -1%
CC(=O)Nc1nc(C2COc3ccccc3O2)cs1 (centres undefined) | 1.3µM* | 0.56µM* | 4.8µM* | 2% | 0.65µM* | 4µM*
O=C(Nc1cccc(Cl)c1)Nc1ccccc1-n1ccnc1 | -3% | 5% | -14% | -1% | 0% | .
NC(=O)C1CCN(c2nc(-c3ccc4c(c3)OCCO4)cs2)CC1 | 1.4µM* | 2.8µM* | 4.8µM* | 6% | 2% | .
CNc1oc(/C=C/c2ccccc2)nc1C#N | ? | 3.2µM* | 2.7µM* | ? | ? | 11µM*
Cc1cc(C)cc(C(=O)Nc2nnc(SCC(=O)NCC3CCCO3)s2)c1 (centres undefined) | 1% | 4% | ? | -1% | 4% | .
CCOC(=O)Cc1ccc(NC(=O)Nc2nnc(N3CCCCC3C)s2)cc1 (centres undefined) | . | . | -2% | . | . | .
Cc1ccc(C2CCN(C(=O)Nc3ccc(C)c(C)c3)C2)cc1 (centres undefined) | . | . | 12µM* | . | . | .
OCC1CCCCN1CC(O)COC(c1ccc(F)cc1)c1ccc(F)cc1 (centres undefined) | -1% | -6% | 0% | -6% | -3% | .
CCOC(=O)c1csc(COc2ccc(OC)cc2)n1 | 0.45µM* | 0.45µM* | ? | -7% | 9% | .
CN(C)c1ccc(-c2ccccc2)nn1 | 1.6µM* | 1.6µM* | 11µM* | ? | 8.2µM* | 16µM*
COc1ccc(/C=N/NC(=O)c2nc(-c3ccccc3)n(-c3ccccc3)n2)c(O)c1 | -21% | -20% | ? | 28% | ? | -108%
COc1ccc(NC(=O)COC(=O)CCc2ccc(S(=O)(=O)N3CCOCC3)cc2)cc1OC | . | . | . | 1% | 1% | .
Fc1cccc2sc(Nc3nc4cc5c(cc4s3)OCCO5)nc12 | 4µM* | 0.71µM* | 1.2µM* | ? | 1.2µM* | ?
COc1ccc2[nH]cc(CCNc3ccnc(-c4cccc(NS(C)(=O)=O)c4)n3)c2c1 | . | . | . | . | . | -55%
CN1CCN(C(=S)c2ccc(-c3cccc(Cl)c3Cl)o2)CC1 | ? | ? | 4.8µM* | ? | ? | .
SMILES | NPC1 promoter act | Rab9 promoter act | FLuc counter | p53 reactivator | ELG1 genotox | SMN2 splice up
COC(=O)c1scc(-c2ccc(C)cc2)c1S(=O)(=O)Nc1cc(OC)c(OC)c(OC)c1 | . | . | 1% | . | . | .
CC(=O)Nc1cccc(NC(=O)Nc2ccc(F)cc2F)c1 | -1% | 1% | ? | 15% | 4% | 71%
Cc1cccc(N2CCN(C(=O)c3cc4ccc5cccnc5c4[nH]3)CC2)c1C | . | . | -14% | . | . | .
COc1cc(OC)cc(C(=O)Nc2ccc3nc4n(c(=O)c3c2)CCCCC4)c1 | 3.2µM* | 3.5µM* | 12µM* | 20% | ? | 18µM*
COc1ccc(Nc2nc(-c3ccc(OC)cc3)cs2)cc1 | 3.2µM* | 1.6µM* | ? | 3% | ? | ?
COc1ccccc1NC(CC(=O)c1ccccc1)C(=O)OCC(=O)c1ccc(F)cc1 (centres undefined) | 16% | 13% | 1.7µM* | ? | 1.6µM* | 5.6µM*
CCC1CCCCN1S(=O)(=O)c1ccc(C(=O)Nc2sc3c(c2C(=O)NC)CCC3)cc1 (centres undefined) | . | . | -4% | . | . | .
O=C(NCCO)c1ccc2nc(-c3ccco3)c(-c3ccco3)nc2c1 | 1% | 18% | 15µM* | -1% | -9% | 2%
Cc1cc(=O)oc2cc(NC(=O)c3ccccc3C(=O)O)ccc12 | 2% | -2% | 11µM* | 9% | -3% | .
CC(=O)Nc1ccc(NC(=O)c2ccc(NS(=O)(=O)c3cccc4cccnc34)cc2)cc1 | -2% | 2% | 2% | -3% | 1% | .
Nc1ncnc2c1[nH]c(=O)n2C1CC(O)C(CO)O1 (centres undefined) | . | . | . | . | . | 2%
CC(C)c1ccc(NC(=O)CSC2=Nc3ccccc3C3=NC(CC(=O)NCCc4ccccc4)C(=O)N23)cc1 (centres undefined) | . | . | -11% | . | . | .
c1coc(C2Nc3cccc4cccc(c34)N2)c1 | 8% | 18% | 27µM* | 15% | -3% | 17%
CCOCC(=O)Nc1nc2ccc(OCC)cc2s1 | 2.5µM* | 1.3µM* | 8.5µM* | ? | 8.2µM* | 11µM*
COc1cc(/C=N/NC(=S)Nc2cccc(S(=O)(=O)N(C)C)c2)cc(OC)c1O | -3% | 0% | 15µM* | -21% | -4% | -8%
CC(=O)Nc1cc(-c2nn3c(C)nnc3s2)ccc1C | 8% | -1% | 2% | 6% | 6% | -10%
O=[N+]([O-])c1ccc(Nc2ccc(Cl)cc2)nc1 | -3% | -4% | -2% | 4% | 1% | .
COc1cc(/C=C2/C(=O)NN(c3ccc(Cl)cc3)C2=O)ccc1OC(=O)c1ccco1 | -4% | -6% | 24µM* | -7% | 9% | 8%
O=C(CCN1C(=O)/C(=C/c2ccc(Cl)cc2)SC1=S)Nc1cccnc1 | 3% | -6% | -1% | 7% | -2% | .
O=C(Cc1ccc(Br)cc1)OCC(=O)c1ccc2c(c1)OCCO2 | -4% | -2% | 17µM* | 5% | 4% | 16%
CNc1snc(C)c1C(=O)OC(C)C(=O)Nc1ccccc1 (centres undefined) | -2% | -8% | 4% | 4% | -1% | .
Cc1cc(-c2nnc(-c3cc4ccccc4oc3=O)o2)c(C)n1-c1ccccc1 | 24% | 21% | 6.7µM* | ? | ? | -6%
CO/N=C/c1ccc(Oc2ccc(C)cc2)nc1 | 18% | 20% | 17µM* | 16% | 15% | -7%
COc1cc2cnc(C3=CCCCC3)cc2cc1OC | . | . | . | 5% | 3% | .
c1ccc(-c2nnc(-c3ccccc3)nn2)cc1 | 3.2µM* | 1.3µM* | 0.38µM* | ? | ? | .

Screening results as filed in PubChem BioAssay.
